For some assays here: Results with a measured potency or affinity are listed apart.
Key:
Set-up in all cases: scale not given: direction of the effect not stated beside the values
[1] = target: Protein translocase subunit SecA (Escherichia coli (strain K12)) (UniProt P10408); assay: Assay to Identify E. coli SecA ATPase Inhibitors; format: functional; settings: 30 µM
[2] = target: T1, Ubiquitin-activating enzyme e1, putative (Leishmania donovani (strain BPK282A1)) (UniProt E9BSI1); assay: Leishmania donovani Ubiquitin Activating Enzyme (LdE1); format: functional; settings: 30 µM
T1 sequence (whole entry): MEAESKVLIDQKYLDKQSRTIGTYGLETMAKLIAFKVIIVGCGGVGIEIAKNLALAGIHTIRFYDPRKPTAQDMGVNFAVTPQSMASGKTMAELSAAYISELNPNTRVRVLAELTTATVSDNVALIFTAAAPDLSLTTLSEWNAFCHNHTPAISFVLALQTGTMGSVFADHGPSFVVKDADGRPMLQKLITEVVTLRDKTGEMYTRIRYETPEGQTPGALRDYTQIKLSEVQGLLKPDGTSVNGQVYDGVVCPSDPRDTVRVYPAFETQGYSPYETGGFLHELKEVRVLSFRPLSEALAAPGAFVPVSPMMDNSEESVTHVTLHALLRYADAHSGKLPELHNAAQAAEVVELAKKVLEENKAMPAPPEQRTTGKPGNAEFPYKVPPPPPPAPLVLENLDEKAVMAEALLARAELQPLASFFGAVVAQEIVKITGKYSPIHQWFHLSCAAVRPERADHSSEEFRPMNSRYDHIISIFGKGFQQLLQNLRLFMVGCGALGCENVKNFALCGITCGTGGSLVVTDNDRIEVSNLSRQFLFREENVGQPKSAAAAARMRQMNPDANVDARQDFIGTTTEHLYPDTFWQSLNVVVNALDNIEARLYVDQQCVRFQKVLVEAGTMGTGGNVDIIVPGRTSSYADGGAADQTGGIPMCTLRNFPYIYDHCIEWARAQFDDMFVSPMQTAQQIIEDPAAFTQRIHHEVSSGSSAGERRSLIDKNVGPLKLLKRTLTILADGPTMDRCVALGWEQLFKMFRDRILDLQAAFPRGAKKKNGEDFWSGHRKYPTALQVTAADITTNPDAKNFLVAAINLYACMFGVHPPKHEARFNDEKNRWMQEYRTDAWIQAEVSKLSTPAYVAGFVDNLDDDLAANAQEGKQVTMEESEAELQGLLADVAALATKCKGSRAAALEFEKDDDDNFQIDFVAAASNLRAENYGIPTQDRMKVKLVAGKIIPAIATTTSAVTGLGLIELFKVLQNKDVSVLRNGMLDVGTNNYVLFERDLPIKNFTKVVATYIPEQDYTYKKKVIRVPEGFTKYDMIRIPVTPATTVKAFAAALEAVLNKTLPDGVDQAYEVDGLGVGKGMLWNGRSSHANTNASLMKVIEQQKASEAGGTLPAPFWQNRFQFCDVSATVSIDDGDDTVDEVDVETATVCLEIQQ

[3] = target: AMP-activated protein kinase, AMPK (Homo sapiens) (UniProt P54646+O43741+P54619+Q9UGJ0+Q9Y478+Q13131+Q9UGI9); assay: AMP-dependent Kinase enzyme assay. An in vitro enzyme assay that detects ADP turnover that is directly proportional to AMPK activity. This uses naive AMPK that is activated during the assay with MK-8722; format: functional; settings: 30 µM
[4] = target: Sialic acid-binding Ig-like lectin 9 (Homo sapiens) (UniProt Q9Y336); assay: Hs-Siglec9 ALPHAscreen SOP 20170721; settings: 10 µM
Sialic acid-binding Ig-like lectin 9 (Homo sapiens), sequence (Q9Y336 whole entry): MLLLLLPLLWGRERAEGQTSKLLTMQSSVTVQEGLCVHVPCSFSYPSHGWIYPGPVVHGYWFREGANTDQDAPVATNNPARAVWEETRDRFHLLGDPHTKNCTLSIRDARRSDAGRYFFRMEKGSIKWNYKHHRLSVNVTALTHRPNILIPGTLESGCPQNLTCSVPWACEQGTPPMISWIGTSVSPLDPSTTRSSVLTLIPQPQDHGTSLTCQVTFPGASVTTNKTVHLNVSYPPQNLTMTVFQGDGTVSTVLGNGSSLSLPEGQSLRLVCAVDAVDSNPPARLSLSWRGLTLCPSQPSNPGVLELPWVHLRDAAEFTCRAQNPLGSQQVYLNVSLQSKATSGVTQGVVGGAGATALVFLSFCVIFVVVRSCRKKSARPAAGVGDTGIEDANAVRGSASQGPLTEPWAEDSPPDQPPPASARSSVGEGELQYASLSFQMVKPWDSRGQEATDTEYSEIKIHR

Trypanosoma cruzi = assay: Trypanosoma cruzi phosphomannomutase and mannose-1-phosphate guanylyltransferase assay; format: functional; settings: 10 µM
[5] = target: T2, Arginase-2, mitochondrial (Homo sapiens) (UniProt P78540); assay: in vitro enzyme assay to detect the production of urea directly proportional to the activity of Arginase II; format: functional; settings: 33.3 µM; further: in the data most compounds retested in dose-response had high values
T2 sequence (whole entry): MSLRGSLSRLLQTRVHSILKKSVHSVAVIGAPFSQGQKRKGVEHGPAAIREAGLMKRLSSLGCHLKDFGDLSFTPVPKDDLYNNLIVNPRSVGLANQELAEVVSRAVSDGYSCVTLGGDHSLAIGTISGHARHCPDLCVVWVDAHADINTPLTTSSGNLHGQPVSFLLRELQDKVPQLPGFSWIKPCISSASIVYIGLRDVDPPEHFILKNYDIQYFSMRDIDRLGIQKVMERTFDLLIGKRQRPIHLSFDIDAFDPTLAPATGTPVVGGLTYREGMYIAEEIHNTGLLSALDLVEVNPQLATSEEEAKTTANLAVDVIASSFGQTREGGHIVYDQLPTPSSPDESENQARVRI

[6] = target: T3, Proteasome subunit beta (Trypanosoma cruzi) (UniProt O96673); assay: Trypanosoma cruzi proteasome chymotrypsin-like activity (TcProtChymo) assay.; further: in the data most compounds retested in dose-response had high values; format: functional; settings: 9.37 µM
T3 sequence (whole entry): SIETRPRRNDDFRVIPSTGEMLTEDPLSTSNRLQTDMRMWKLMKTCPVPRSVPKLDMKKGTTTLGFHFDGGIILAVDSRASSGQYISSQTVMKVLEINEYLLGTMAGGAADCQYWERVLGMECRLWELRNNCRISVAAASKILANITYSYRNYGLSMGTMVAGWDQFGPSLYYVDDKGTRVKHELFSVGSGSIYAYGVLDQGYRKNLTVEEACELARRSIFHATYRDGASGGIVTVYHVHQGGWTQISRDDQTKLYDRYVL

Homo sapiens = species on record: Homo sapiens; assay: To identify inhibition of the IFN signalling (Jak-Stat) pathway via expression of an eGFP reporter gene under the control of an IFN-stimulated response element (ISRE) containing MxA promoter.; format: functional; settings: 30 µM
[7] = target: T4, Tyrosyl-tRNA synthetase, putative (Trypanosoma cruzi (strain CL Brener)) (UniProt Q4DSP6); assay: Trypanosoma cruzi tyrosyl tRNA synthetase (TcYRS) _High Tyrosine SOP; format: functional; settings: 30 µM; further: in the data most compounds retested in dose-response had high values
T4 sequence (whole entry): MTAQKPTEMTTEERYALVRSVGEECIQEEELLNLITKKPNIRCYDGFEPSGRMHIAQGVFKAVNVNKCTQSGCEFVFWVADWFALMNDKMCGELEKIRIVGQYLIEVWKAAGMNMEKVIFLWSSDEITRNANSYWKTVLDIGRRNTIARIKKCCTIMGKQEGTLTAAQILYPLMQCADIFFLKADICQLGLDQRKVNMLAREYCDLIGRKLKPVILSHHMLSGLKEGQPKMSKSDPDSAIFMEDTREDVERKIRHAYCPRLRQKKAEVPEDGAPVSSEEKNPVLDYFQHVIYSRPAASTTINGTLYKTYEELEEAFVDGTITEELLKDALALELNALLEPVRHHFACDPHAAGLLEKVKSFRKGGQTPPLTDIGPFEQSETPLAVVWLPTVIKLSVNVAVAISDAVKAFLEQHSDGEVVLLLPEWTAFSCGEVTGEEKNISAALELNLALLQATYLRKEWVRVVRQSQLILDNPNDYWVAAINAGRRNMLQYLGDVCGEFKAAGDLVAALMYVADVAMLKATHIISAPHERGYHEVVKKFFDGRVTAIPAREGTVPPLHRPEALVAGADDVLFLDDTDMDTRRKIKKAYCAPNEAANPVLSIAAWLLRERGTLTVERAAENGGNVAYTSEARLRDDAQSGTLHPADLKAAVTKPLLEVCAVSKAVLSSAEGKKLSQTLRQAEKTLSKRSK

[8] = target: T4, Tyrosyl-tRNA synthetase, putative (Trypanosoma cruzi (strain CL Brener)); assay: Trypanosoma cruzi tyrosyl tRNA synthetase (TcYRS) SOP; format: functional; settings: 30 µM
[9] = target: Chromo domain-containing protein 1 (Saccharomyces cerevisiae (strain ATCC 204508 / S288c) (Baker's yeast)) (UniProt P32657); assay: ScCHD-1 Enzyme Inhibition Assay; format: functional; settings: 30 µM; further: in the data most compounds retested in dose-response had high values
Chromo domain-containing protein 1 (Saccharomyces cerevisiae (strain ATCC 204508 / S288c) (Baker's yeast)), sequence (P32657 whole entry, the tested form may be a part): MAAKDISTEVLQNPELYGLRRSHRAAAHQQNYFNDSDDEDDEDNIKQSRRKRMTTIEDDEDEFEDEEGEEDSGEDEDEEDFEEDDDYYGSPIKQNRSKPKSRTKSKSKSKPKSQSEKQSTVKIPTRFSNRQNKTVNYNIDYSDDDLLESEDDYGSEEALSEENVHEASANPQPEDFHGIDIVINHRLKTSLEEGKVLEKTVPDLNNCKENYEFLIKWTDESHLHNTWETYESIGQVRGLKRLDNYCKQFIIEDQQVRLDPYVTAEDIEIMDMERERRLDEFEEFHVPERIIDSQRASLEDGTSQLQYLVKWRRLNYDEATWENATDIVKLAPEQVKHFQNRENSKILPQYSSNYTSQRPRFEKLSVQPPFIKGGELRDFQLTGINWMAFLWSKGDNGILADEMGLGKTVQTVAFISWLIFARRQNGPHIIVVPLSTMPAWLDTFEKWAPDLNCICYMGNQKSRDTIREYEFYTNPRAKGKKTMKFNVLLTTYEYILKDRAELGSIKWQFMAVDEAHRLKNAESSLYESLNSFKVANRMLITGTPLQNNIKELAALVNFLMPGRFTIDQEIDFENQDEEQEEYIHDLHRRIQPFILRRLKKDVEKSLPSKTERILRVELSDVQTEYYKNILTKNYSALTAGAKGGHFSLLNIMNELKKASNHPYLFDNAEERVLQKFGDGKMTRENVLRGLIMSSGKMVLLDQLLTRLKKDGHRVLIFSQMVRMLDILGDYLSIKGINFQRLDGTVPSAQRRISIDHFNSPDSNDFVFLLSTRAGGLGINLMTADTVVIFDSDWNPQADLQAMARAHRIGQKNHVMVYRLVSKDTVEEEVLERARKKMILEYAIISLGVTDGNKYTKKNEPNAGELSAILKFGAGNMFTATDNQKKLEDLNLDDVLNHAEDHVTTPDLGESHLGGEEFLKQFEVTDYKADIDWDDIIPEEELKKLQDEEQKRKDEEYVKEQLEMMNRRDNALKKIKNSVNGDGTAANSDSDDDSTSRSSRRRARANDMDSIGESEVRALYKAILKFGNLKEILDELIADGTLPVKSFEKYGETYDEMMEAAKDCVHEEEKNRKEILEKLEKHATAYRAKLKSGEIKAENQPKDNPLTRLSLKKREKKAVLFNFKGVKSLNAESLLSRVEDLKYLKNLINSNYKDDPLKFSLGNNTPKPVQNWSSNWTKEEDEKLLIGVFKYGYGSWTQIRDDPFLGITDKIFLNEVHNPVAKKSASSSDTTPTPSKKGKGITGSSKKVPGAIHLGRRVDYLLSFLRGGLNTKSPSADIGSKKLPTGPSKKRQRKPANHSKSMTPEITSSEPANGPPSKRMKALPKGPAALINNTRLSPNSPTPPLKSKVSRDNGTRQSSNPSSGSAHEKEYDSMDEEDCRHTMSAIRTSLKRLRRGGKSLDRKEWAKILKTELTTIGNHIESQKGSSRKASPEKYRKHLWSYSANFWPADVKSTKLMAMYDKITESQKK

Protein translocase subunit SecA (Escherichia coli (strain K12)), sequence (P10408 whole entry): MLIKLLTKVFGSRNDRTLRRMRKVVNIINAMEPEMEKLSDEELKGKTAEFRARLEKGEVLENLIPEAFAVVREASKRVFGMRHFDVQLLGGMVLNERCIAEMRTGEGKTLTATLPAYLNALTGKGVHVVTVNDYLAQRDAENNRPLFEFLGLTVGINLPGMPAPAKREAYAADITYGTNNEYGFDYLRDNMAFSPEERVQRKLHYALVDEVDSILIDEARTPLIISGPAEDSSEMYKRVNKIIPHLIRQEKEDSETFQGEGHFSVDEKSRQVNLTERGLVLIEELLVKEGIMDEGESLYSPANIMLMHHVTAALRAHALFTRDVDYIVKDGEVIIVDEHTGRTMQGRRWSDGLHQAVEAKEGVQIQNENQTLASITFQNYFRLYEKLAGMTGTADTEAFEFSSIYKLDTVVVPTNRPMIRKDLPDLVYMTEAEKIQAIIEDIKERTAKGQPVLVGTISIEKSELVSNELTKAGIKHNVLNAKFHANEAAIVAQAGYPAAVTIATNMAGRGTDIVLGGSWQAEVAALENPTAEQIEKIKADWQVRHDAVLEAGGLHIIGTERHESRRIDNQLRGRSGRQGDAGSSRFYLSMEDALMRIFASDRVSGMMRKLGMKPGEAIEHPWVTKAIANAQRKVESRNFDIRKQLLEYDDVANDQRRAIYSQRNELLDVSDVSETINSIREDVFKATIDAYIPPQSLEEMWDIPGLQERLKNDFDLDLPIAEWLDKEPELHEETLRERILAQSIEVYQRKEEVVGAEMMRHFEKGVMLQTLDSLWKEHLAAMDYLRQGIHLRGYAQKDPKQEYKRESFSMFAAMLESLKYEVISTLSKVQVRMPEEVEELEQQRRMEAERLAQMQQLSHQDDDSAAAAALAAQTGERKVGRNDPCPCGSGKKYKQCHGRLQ

| SMILES | Percent Effect [1] [%] | Percent Effect [2] [%] | Percent Effect [3] [%] | Percent Effect [4] [%] | Percent Effect (Trypanosoma cruzi) [%] | Percent Effect [5] [%] | Percent Effect [6] [%] | Percent Effect (Homo sapiens) [%] | Percent Effect [7] [%] | Percent Effect [8] [%] | Percent Effect [9] [%] |
| --- | --- | --- | --- | --- | --- | --- | --- | --- | --- | --- | --- |
| Cc1ccc(C(=O)N(C)Cc2cscn2)c(=O)[nH]1 | -6.94 | 15.8 | -3.33 | 3.04 | 2.24 | 1.18 | 4.31 | 1.38 | 4.25 | 2.6 | -6.33 |
| CCOc1ccnc(N2CCN(C(=O)c3cccc(C#N)c3)CC2)n1 | -7.73 | 13.2 | -3.41 | 8.57 | -1.77 | -2.88 | 3.47 | 8.64 | 2.46 | 11.1 | 2.13 |
| CCOCC1CN(S(=O)(=O)N(C)C)Cc2cnn(C)c21 (stereo unspecified) | -2.24 | 5.48 | -0.778 | 4.27 | -5.16 | -8.38 | 4.71 | 11.6 | 7.29 | 1.24 | -2.91 |
| COCc1cnc2n1CCN(Cc1cccnc1)C2C (stereo unspecified) | -1.07 | 8 | 0.686 | 6.43 | 3.28 | -50.4 | -0.171 | -15.6 | 2.08 | 5 | -2.32 |
| CCS(=O)(=O)N1Cc2nccn2CC(Cn2nc(C)nc2C)C1 (stereo unspecified) | -2.08 | 13.5 | -5.79 | 32.6 | 4.2 | 19.6 | 16.9 | -17.4 | 5.38 | 18.5 | -4.54 |
| CCc1nc(CN2CCCN(C(=O)c3cnc[nH]3)CC2)cs1 | -0.253 | -2.7 | 2.03 | 4.57 | 2.14 | -1.66 | 12.9 | 2.83 | 3.96 | 1.22 | 4.62 |
| CS(=O)(=O)CCN1CCC2(CCCN(C3CCOCC3)C2=O)C1 (stereo unspecified) | -4.3 | 2.74 | -4.09 | 8.46 | 2.98 | -2 | 3.85 | 13.4 | 2.08 | 11.1 | -0.555 |
| CC(NC(=O)NCc1cc[nH]n1)c1ccc2c(c1)CCC(=O)N2 (stereo unspecified) | -3.48 | 13 | -2.39 | 10.7 | 5.43 | 0.712 | 4.9 | 4.17 | 4.85 | 21.9 | -9.64 |
| CS(=O)(=O)CCSc1cccc(C#N)c1 | -3.18 | -4.17 | -4.21 | -5.6 | -0.291 | -0.442 | 7.72 | 7.41 | -1.05 | 0 | -0.524 |
| N#Cc1ccc(CN2CCN(C(=O)c3cc(C4CC4)[nH]n3)CC2)cc1 | -4.3 | 21.6 | -5.26 | 14.7 | 4.74 | -3.51 | 5.21 | 23.8 | 7.92 | 18.3 | -4.6 |
| CCN1CCN(C(=O)c2nc(C)n(-c3ccccc3Cl)n2)CC1 | -9.34 | 7.89 | -2.25 | 14.9 | 5.7 | 2.16 | 3.81 | -16.5 | 4.43 | 23.5 | -7.33 |
| O=C(CN1CCCC(O)C1)NC(=O)NCc1cccs1 (stereo unspecified) | -3.76 | 13.2 | 7.52 | -8.38 | -5.16 | -3.55 | 11.8 | 15.4 | 3.19 | 7.79 | -1.85 |
| Cc1ccoc1C(=O)N1CCO[C@H]2[C@H](OCCN(C)C)CC[C@@H]21 | 0.717 | 5.33 | 0.186 | 15.6 | -2.7 | -56.5 | 5.98 | -12.8 | 2.08 | 10 | -3.32 |
| Cc1cnc(CN(C)C2CCN(CC(=O)N(C)c3nccs3)C2)o1 (stereo unspecified) | 2.75 | 17.7 | 3.25 | -2.38 | -8.4 | 0.76 | 13.2 | 40.8 | 1.48 | -3.8 | -6.37 |
| CN(Cc1nccn1CC(F)(F)F)C(=O)c1ccc(F)c(F)c1 | -4.78 | 5.26 | 7.84 | 5.27 | -1.46 | 0 | 10.4 | 4.07 | 4.25 | 13 | 26.9 |
| COc1cc(C(=O)N(C2CC2)C2CC(=O)NC2=O)ccc1C (stereo unspecified) | 0.67 | 12.7 | 4.42 | 4.45 | -7.84 | 8.37 | 1.72 | 24.4 | 4.43 | 11.4 | -4.59 |

From ChEMBL document CHEMBL3988442, “University of Dundee, Small-Polar-MMV Screening Library” (2021)
